Measurements from PubChem BioAssay (EPA / NIEHS).
The source holds several records for some structures; these can differ, active in one and inactive in another. Activity calls are given as the source filed them. The calls were made as follows: active = hit-call score of the fitted dose curve at least 0.9, where 1 is the maximum; inactive = score below 0.9.

Assay: CCTE_Shafer_MEA_acute_network_burst_percentage: CCTE's Neural Acute Assay for Percentage of Network Bursts, Shafer Lab (AID 2284022);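 also: curves fitted for loss so actives lower network burst percentage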
Experimental: CCTE_Shafer_MEA_acute assay is conducted using Axion Biosystems 48 well microelectrode array (MEA) plates and Maestro recording system. Each well of the MEA plate contains a grid of 16 microelectrodes embedded in the culture surface. Electrically active cells, such as neurons, can be cultured over the electrodes, and electrical activity in these cells can be recorded extracellularly. The spontaneous firing of neurons is captured from each electrode on a microsecond timescale providing both temporally and spatially precise data. […] The CCTE_Shafer_MEA_acute assay uses primary cultures of rat cortical neurons. As these cultures mature over time, neural networks develop functional activity and form cohesive networks in which electrical activity can be highly coordinated. Baseline 40-minute recordings are made on days post-plating 13 or 15, followed by a secondary 40-minute recording after chemical exposure.CCTE_Shafer_MEA_acute_network_burst_percentage is a component of the CCTE_Shafer_MEA_acute assay. It measures the percent of spikes (action potential firings) in network bursts (temporally-clustered groups of spikes across multiple electrodes) as the number of spikes occuring in network bursts divided by the total number of spikes during a recording in a microelectrode array (MEA) using Axion Biosystems Maestro 768 channel amplifier with the AxIS adaptive spike detector. The recordings before and after chemical treatment are used to calculate a percent change in the network burst percentage in each well.Data from the assay component CCTE_Shafer_MEA_acute_network_burst_percentage was analyzed into 1 assay endpoint. This assay endpoint, CCTE_Shafer_MEA_acute_network_burst_percentage, was analyzed in the negative analysis fitting direction relative to DMSO as the negative control and baseline of activity. Using a type of functional reporter, gain or loss-of-signal activity can be used to understand electrical activity.
Spontaneous activity in the cortical cultures was recorded using an Axion Biosystems Maestro 768 channel amplifier and Axion Integrated Studios (AxIS) v1.8 (or later) software. The amplifier recorded from all channels simultaneously (gain = 1200 x; sampling rate = 12.5 kHz/channel): raw signals were filtered with a Butterworth band-pass filter (300-5000 Hz), which filters out slower local field potentials leaving only fast potentials, i.e., "spikes", arising from extracellular currents associated with action potentials (Pine 2006; Wheeler and Nam 2011). On-line spike detection of filtered signals was conducted with the AxIS adaptive spike detector, using a threshold of 8x the root mean squared (rms) noise on each channel. Any electrodes with rms noise levels greater than 5 uV were grounded (e.g., no data were recorded). Once grounded, an electrode was grounded for the duration of the experiment. All recordings were conducted at 37 C. Wells were deemed usable if on the day of the exposure >/= 10 electrodes were active (defined as >/= 5 spikes/min). On DIV 13 or 15, a minimum of three wells from one cortical culture preparation were treated with each compound (0.03-40 uM). Prior to recording baseline activity, each mwMEA plate was placed in the Maestro at 37 C and allowed to sit for 20 min while firing rates stabilized. Baseline activity (40 min) was recorded before the addition of each compound. An additional 40 min of spontaneous activity was recorded in the presence of each compound. Changes in network parameters relative to baseline were assessed following compound treatment.

Structure (SMILES) | outcome | AC50
CC(C)COC(=O)c1ccccc1C(=O)OCC(C)C | inactive | –
O=[N+]([O-])c1ccc(Oc2ccc(Cl)cc2Cl)cc1 | – | 20 µM (active)
O=C(Oc1ccc(Br)cc1)N1CCN2CCC1CC2 | inactive | –
CCN(CC)N=O | inactive | –
Cc1ccc(N)c(N)c1 | – | 9.87 µM (active)
[Cl-].[Cl-].[Hg+2] | inactive | –
C[N+](C)(C)CC1CO1 (stereo unspecified) | inactive | –
O=P(OCCCl)(OCCCl)OCCCl | inactive | –
ClC1=C(Cl)C2(Cl)C3C(Cl)C=CC3C1(Cl)C2(Cl)Cl (stereo unspecified) | inactive | –
O=Cc1ccco1 | inactive | –
c1ccc(N=Nc2ccccc2)cc1 | – | 5.14 µM (active)
CCC[CH2][Sn]([Cl])([CH2]CCC)[CH2]CCC | inactive | 0.243 µM (active)
CC(C)(C)C(O)(CCc1ccc(Cl)cc1)Cn1cncn1 (stereo unspecified) | inactive | –
c1ccc(NNc2ccccc2)cc1 | inactive | –
CCCCCOC(=O)c1ccccc1C(=O)OCCCCC | – | 26.4 µM (active)
Cc1cc(N=Nc2ccccc2C)ccc1N | inactive | –
O=C(N[C@H](c1ccccc1)[C@@H]1CN2CCC1CC2)c1c(Cl)ccc(C(F)(F)F)c1Cl | inactive | –
COC(=O)Nc1nc2ccccc2[nH]1 | inactive | –
CCCCOC(=O)c1ccccc1C(=O)OCc1ccccc1 | – | 8.11 µM (active)
N#CC(Br)Br | inactive | –
O=[N+]([O-])C(Br)(CO)CO | – | 35.8 µM (active)
Clc1ccc(C(c2ccc(Cl)cc2)C(Cl)Cl)cc1 | – | 7.42 µM (active)
CC(C)(O)c1cnn2c(-c3ccc(F)c(-c4c(F)cccc4C#N)c3)cnc2n1 | – | 30.8 µM (active)
ClCCOCCCl | inactive | –
CCCCCCCCn1sccc1=O | – | 8.61 µM (active)
ClC1=C(Cl)[C@]2(Cl)[C@H]3[C@H]([C@@H]4C=C[C@H]3C4)[C@@]1(Cl)C2(Cl)Cl | inactive | –
CC(C)(OOC(C)(C)c1ccccc1)c1ccccc1 | inactive | –
Clc1ccc(C(c2ccc(Cl)cc2)C(Cl)(Cl)Cl)cc1 | – | 4.24 µM (active)
CCC(C)c1ccc(O)cc1 (stereo unspecified) | – | 33.9 µM (active)
CCN(CC)CCO | inactive | –
